outcome, potentiation and inhibition data for 16 compounds are collected here from PubChem BioAssay.

Assay [1] concerns TRPC4 beta (transient receptor potential cation channel C4), mouse. Kind of assay: activators of mouse TRPC4 channel, confirmation, cell-based, Fluo4 calcium, HEK293 TRPC4beta/mu-opioid, duplicates, 10 µM (AID 2426;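 active = fluorescence ratio normalized to control raised more than 50% in primary screen plus both repeat runs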). Particulars: Fluo4 calcium fluorescence, at 10 µM; stronger effect = higher value.
For assay [2], the system named is transient receptor potential cation channel C4 beta (TRPC4), mouse. Briefly: activators of mouse TRPC4 channel, confirmation, cell-based, second round, Fluo4, HEK293 TRPC4beta/mu-opioid, 1 µM (AID 2461;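 active = primary screen active and over 50% activation in each of two duplicate runs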). Particulars: Fluo4 calcium fluorescence, at 1 µM; stronger effect = higher value.
For assay [3], the system named is TRPC4 (transient receptor potential cation channel C4 beta), mouse. Kind of assay: positive allosteric modulators of mouse TRPC4, confirmation, cell-based, second round, Fluo-4, HEK293 TRPC4beta/mu-opioid, 1 µM (AID 2554;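 active = primary screen hit whose fluorescence ratio, in both repeats, exceeds the weak agonist control mean by 3 SD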). Conditions: DAMGO EC20, Fluo-4 calcium flux, at 1 µM; stronger effect = higher value. For orientation: A change in cytosolic calcium serves as a functional read-out for many receptors and channels.

The test system of assay [4] is TRPC4 beta (transient receptor potential cation channel C4), mouse. Briefly: positive allosteric modulators of mouse TRPC4, confirmation, cell-based, Fluo-4, HEK293 TRPC4beta/mu-opioid (AID 2555;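 active = primary screen hit whose calcium fluorescence ratio, in both repeats, exceeds the weak agonist control mean by 3 SD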). Particulars: DAMGO EC20, Fluo-4 calcium flux, at 10 µM; stronger effect = higher value.
Assay [5] has as its target Short transient receptor potential channel 4 (Mus musculus) (UniProt Q9QUQ5). Kind of assay: inhibitors of mouse TRPC4 channel, confirmation, cell-based, Fluo4, HEK293 TRPC4beta/mu-opioid (AID 2636;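 active = calcium signal cut by more than 3 SD below the full-agonist control yet still positive, in both repeats and the earlier primary screen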). Particulars: DAMGO, Fluo4 calcium flux, at 10 µM; stronger effect = higher value.
Assay [6] has the same target. Briefly: inhibitors of mouse TRPC4 channel, confirmation, cell-based, second round, Fluo4, HEK293 TRPC4beta/mu-opioid, 1 µM (AID 2637;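 active = calcium signal ratio cut to more than 3 SD under the fully stimulated control mean yet still positive, in both repeats and the primary screen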;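 for inhibition: percent of integrated ratio relative to wells lacking test compound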). Particulars: Fluo4 calcium flux, DAMGO, at 1 µM; stronger effect = higher value.
For assay [7] the target is unchanged. Briefly: mouse TRPC4 channel activators, dose response, cell-based, HEK293 TRPC4/mu-opioid, Fluo-4 calcium (AID 434937;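 active = primary screen activator hit with a dose response curve and TRPC4 channel activation at any tested dose; inactive = no activation, no dose response, or not a primary hit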).
Assay [8] shares this target. Briefly: TRPC4 positive allosteric modulators, dose response, cell-based, HEK293 TRPC4/mu-opioid, Fluo-4 calcium, EC20 DAMGO (AID 434941;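 active = earlier screen potentiator hit that boosts the TRPC4 ion channel at some dose, with a dose response; inactive = no potentiation, no dose response, or not a prior hit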;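 note: calcium entry triggered by an EC20 dose of DAMGO at the co-expressed mu-opioid receptor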).
The target is the same in assay [9]. Kind of assay: mouse TRPC4 channel inhibitors, dose response, cell-based, HEK293 TRPC4/mu-opioid, Fluo-4 calcium (AID 434942;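 active = primary screen inhibitor hit that blocks the TRPC4 channel at some tested dose, yielding a dose curve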).
For assay [10], the target named is Short transient receptor potential channel 6 (Mus musculus) (UniProt Q61143). Kind of assay: inhibition of mouse TRPC6 channel, confirmation, selectivity assay for TRPC4 inhibitor project, cell-based, HEK293, membrane potential dye, duplicate (AID 434948;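 active = active in primary screen and both duplicates, each dropping signal beyond three positive-control SD with fluorescence still positive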). Particulars: HEK293 TRPC6, membrane potential dye fluorescence, at 10 µM, stimulated with maximal-effect acetylcholine; stronger effect = higher value.
Chain of Short transient receptor potential channel 6 (Mus musculus) (Q61143 whole entry, looked up): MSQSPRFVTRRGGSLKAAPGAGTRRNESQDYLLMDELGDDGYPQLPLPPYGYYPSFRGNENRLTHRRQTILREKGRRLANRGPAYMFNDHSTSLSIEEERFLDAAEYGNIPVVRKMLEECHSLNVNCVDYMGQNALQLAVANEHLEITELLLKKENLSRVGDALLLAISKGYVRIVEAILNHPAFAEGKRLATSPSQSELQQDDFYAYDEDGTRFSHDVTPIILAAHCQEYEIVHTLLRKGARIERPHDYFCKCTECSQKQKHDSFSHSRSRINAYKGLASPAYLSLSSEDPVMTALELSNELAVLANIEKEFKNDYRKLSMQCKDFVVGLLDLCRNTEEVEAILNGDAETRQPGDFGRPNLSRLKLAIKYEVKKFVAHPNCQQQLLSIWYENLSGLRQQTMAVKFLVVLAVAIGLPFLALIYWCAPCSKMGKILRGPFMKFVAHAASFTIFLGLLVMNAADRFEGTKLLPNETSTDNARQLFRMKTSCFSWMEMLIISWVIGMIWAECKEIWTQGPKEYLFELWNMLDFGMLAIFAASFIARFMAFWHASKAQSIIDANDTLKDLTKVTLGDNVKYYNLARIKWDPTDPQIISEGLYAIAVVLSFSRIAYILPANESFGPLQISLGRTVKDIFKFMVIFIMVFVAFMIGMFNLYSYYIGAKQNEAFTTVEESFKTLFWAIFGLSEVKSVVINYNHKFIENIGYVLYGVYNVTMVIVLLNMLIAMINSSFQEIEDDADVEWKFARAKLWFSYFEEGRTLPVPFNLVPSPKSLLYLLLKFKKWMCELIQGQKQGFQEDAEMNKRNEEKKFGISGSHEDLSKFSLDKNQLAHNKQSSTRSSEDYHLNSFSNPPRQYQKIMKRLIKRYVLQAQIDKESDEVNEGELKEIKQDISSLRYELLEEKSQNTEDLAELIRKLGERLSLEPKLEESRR

For assay [11] the target is unchanged. Briefly: activation of mouse TRPC6 channel, confirmation, selectivity assay for TRPC4 activator project, cell-based, HEK293, membrane potential dye, duplicate (AID 434950). Particulars: HEK293 TRPC6, membrane potential fluorescence, at 10 µM; stronger effect = higher value.
The target is the same in assay [12]. Kind of assay: TRPC6 potentiation by TRPC4 potentiator hits, confirmation, selectivity assay for TRPC4 potentiator project, HEK293 cells, membrane potential dye, duplicate (AID 434952;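 active = compound raising the membrane signal above positive-control mean plus 3 SD in both repeats, and a primary screen hit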). Conditions: HEK293 TRPC6, membrane potential dye fluorescence, at 10 µM, maximal acetylcholine added after compound; stronger effect = higher value.
The target in assay [13] is Short transient receptor potential channel 4 (Mus musculus) (UniProt Q9QUQ5). Briefly: calcium flux activators in TRPC4/5HT1a cells, counter-screen for TRPC4 activator project, cell-based, second counter screen, HEK293 TRPC4/5HT1a, Fluo-4 (AID 434977;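 active = calcium signal rise above buffer-control mean plus 5 SD in both duplicates, and also a hit in the primary screen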). Conditions: Fluo-4 calcium flux, at 10 µM; stronger effect = higher value.
Chain of Short transient receptor potential channel 4 (Mus musculus) (Q9QUQ5 whole entry, looked up): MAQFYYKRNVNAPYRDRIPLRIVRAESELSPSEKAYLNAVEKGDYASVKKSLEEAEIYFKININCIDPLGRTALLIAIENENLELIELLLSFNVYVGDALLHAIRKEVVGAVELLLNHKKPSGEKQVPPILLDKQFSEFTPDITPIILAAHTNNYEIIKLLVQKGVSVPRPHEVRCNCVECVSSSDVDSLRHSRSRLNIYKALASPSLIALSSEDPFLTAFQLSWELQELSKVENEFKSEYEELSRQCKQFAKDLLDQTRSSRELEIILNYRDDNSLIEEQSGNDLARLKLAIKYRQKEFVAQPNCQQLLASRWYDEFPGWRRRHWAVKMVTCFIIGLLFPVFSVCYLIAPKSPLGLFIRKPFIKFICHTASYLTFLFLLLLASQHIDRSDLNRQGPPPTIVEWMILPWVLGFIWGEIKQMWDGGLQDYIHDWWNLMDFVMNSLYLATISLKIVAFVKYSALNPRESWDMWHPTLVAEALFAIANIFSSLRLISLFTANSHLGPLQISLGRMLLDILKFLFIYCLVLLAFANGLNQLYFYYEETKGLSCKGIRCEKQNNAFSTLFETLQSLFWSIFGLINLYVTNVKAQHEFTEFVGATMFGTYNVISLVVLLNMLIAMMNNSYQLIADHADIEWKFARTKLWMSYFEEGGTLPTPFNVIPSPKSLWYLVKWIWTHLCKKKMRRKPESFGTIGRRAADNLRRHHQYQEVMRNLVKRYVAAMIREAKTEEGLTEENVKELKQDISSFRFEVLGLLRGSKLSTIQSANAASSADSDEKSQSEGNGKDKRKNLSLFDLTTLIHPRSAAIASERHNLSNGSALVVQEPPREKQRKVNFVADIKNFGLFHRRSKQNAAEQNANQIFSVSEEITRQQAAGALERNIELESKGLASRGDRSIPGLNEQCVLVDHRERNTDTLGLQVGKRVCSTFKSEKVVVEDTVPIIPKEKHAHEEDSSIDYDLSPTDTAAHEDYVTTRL
A short description of assay [14]: calcium flux inhibitors in TRPC4/5HT1a cells, confirmation, counter-screen for TRPC4 inhibitor project, cell-based, second counter screen, HEK293 TRPC4/5HT1a, Fluo-4 (AID 434978;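 active = primary screen active whose calcium signal fell more than 3 SD beyond the full-serotonin control mean in both duplicate plates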;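 for outcome: serotonin given first at submaximal then at maximal dose after compound preincubation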). Conditions: Fluo-4 calcium flux, at 10 µM, serotonin added to trigger calcium flux; stronger effect = higher value.
Assay [15] has as its system TRPC4 (mouse), co-expressed with 5HT1a in HEK293. Kind of assay: calcium flux potentiators in TRPC4/5HT1a cells, confirmation, counter-screen for TRPC4 potentiator project, cell-based, second counter screen, HEK293 TRPC4/5HT1a, Fluo-4 (AID 434979;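 active = signal rise over 3 SD above mean of control wells given weak agonist, in both repeats and first screen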). Conditions: Fluo-4 calcium flux, at 10 µM, serotonin added at its EC20 dose; stronger effect = higher value.
A short description of assay [16]: calcium flux activation in mu-opioid HEK293 cells, confirmation, counter-screen for TRPC4 activator project, cell-based, HEK293 mu-opioid receptor line (AID 449723;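 active = hit in primary screen, with calcium signal over 5 SD above buffer well mean in both duplicates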;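 note: counter screen cells carry the mu-opioid receptor alone and lack TRPC4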). Particulars: Fluo-4 calcium fluorescence, at 10 µM; stronger effect = higher value.
Assay [17] in a line: calcium flux enhancement in mu-opioid HEK293 cells, confirmation, counter-screen for TRPC4 allosteric potentiator project, cell-based, HEK293 mu-opioid receptor line (AID 449724;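 active = calcium signal rise more than 3 SD above the low-dose agonist control mean, in both duplicate plates and the primary screen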;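 note: HEK293 cells carrying mu-opioid receptor only with no TRPC4 channel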). Particulars: Fluo-4 calcium flux, at 10 µM, compound added before EC20 DAMGO stimulus; stronger effect = higher value.

For orientation: inhibition means the drop in the measured response relative to a control, in per cent.

For some assays here: Entries with a potency or affinity are not part of this list. Active and inactive are the calls of the source.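 Rule for the calls, unless noted: active = membrane potential signal rise above negative control mean plus 3 SD in both duplicates, also active in the earlier TRPC4 screen; inactive = the rest.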

For `CCCC(=O)N/C(N)=N/c1nc(C)c2ccccc2n1`, the result in [1], in assay [2], in assay [4], in [5], in [6] and in assay [7] was inactive. The result in [8], in assay [9], in assay [10], in [11], in assay [12] and in [13] was inactive. In addition, the outcome in assay [14], in assay [16] and in assay [17] was inactive. In addition, the potentiation in [3] is 9% (active); in [15] it was 10% (active).
On to `CCN(CCCNC(=O)CCCOc1cc(=O)n(C)c2ccccc12)Cc1ccccc1`, for which the result in assay [1], in assay [2], in assay [3], in [4], in assay [5] and in [6] was inactive. The result in assay [7], in [8], in [9], in assay [10], in assay [11] and in assay [12] was inactive. The outcome in assay [13], in [14], in assay [16] and in assay [17] was inactive. The potentiation in assay [15] was 16.1% (active).
As to `CC(C)(C)n1nnnc1C(c1ccc(Cl)cc1)N(Cc1cccnc1)Cc1ccco1` (configuration not stated), the result in assay [1], in assay [2], in assay [3], in assay [4], in [5] and in [6] was inactive. Besides, the outcome in [7], in assay [8], in assay [9], in assay [10], in assay [11] and in assay [12] was inactive. Further, the result in assay [13], in assay [14], in assay [15], in assay [16] and in [17] was inactive.
On to `Cc1ccc(Cn2c(=N)c(C(=O)NCC3CCCO3)cc3c(=O)n4ccccc4nc32)cc1` (configuration not stated), for which the outcome in assay [1], in [2], in assay [3], in assay [5], in assay [6] and in assay [7] was inactive. Moreover, the outcome in [8], in assay [9], in assay [10], in [11], in assay [12] and in assay [13] was inactive. Besides, the outcome in [14], in assay [16] and in [17] was inactive. Further, the potentiation was 47% (active) in assay [4] and 19.2% (active) in assay [15].
With `CCOC(=O)Cc1csc(NC(=O)NC2(C(F)(F)F)Oc3cc(Cl)c(Cl)cc3O2)n1`, the result in assay [1], in [2], in assay [3], in assay [4], in assay [7] and in assay [8] was inactive. Also, the result in [9], in [10], in assay [11], in assay [12], in [13] and in [15] was inactive. Moreover, the result in assay [16] and in [17] was inactive. The inhibition in assay [5] is 47% (active); in [6], 41% (active); in assay [14], 39.5% (active).
Take `CCOC(=O)C(=NC1CCS(=O)(=O)C1)NNc1ccccc1Cl` (configuration not stated): the outcome in assay [1], in assay [2], in assay [3], in assay [5], in assay [6] and in [7] was inactive. The result in assay [8], in assay [9], in assay [10], in [11], in [12] and in assay [13] was inactive. Also, the outcome in assay [14], in [16] and in [17] was inactive. In addition, the potentiation in [4] is 85% (active); in [15] it was 64.7% (active).
As for `CCCC1=C(C(=O)OCC)C(c2cc(Cl)cc(OC)c2OCC(=O)OCC)NC(=O)N1` (configuration not stated), the result in assay [1], in assay [2], in assay [3], in assay [5], in assay [6] and in [7] was inactive. Besides, the outcome in assay [8], in assay [9], in [10], in assay [11], in assay [12] and in assay [13] was inactive. The result in [14], in assay [16] and in assay [17] was inactive. Moreover, the figures for the potentiation in [4] and in assay [15] were 22% (active) and 5.72% (active), respectively.
Consider `Cc1ccc(C(=O)OCCN2CCN(c3ncc(C(F)(F)F)cc3Cl)CC2)cc1`, for which the outcome in assay [1], in assay [2], in assay [3], in [5], in [6] and in assay [7] was inactive. The outcome in assay [8], in [9], in assay [10], in [11], in [12] and in [13] was inactive. In addition, the result in assay [14], in assay [16] and in assay [17] was inactive. The potentiation in assay [4] was 9% (active); in assay [15], 14.3% (active).
On to `COc1ccc(CCn2c(N)c(C#N)c3nc4ccccc4nc32)cc1OC`, for which the result in assay [1], in assay [2], in assay [3], in [4], in assay [5] and in assay [6] was inactive. The outcome in assay [7], in [8], in assay [9], in assay [10], in [11] and in assay [12] was inactive. Moreover, the outcome in assay [13], in [14], in assay [15], in [16] and in assay [17] was inactive.
For the compound `COC(=O)c1ccc(COc2ccc(/C=N/Nc3nc(C)cc(=O)[nH]3)cc2)cc1`, the outcome in assay [1], in assay [2], in assay [3], in [4], in [5] and in assay [6] was inactive. The result in assay [7], in assay [8], in assay [9], in assay [10], in assay [11] and in [12] was inactive. Also, the outcome in [13], in assay [14], in [15], in [16] and in assay [17] was inactive.
As for `CC1CN(c2nc3c(c(=O)n(Cc4ccc(Cl)c(Cl)c4)c(=O)n3C)n2C)CC(C)O1` (configuration not stated), the outcome in [1], in [2], in assay [3], in assay [5], in assay [6] and in [7] was inactive. The outcome in assay [8], in [9], in assay [10], in assay [11], in assay [12] and in [13] was inactive. For the same compound, the result in assay [14], in [16] and in assay [17] was inactive. For the same compound, the potentiation in [4] is 13% (active); in assay [15] it was 26.4% (active).
For the compound `Cn1ncc(C#N)c1/N=C/N(Cc1ccccc1)Cc1ccccc1`, the result in [1], in assay [2], in assay [3], in assay [4], in [5] and in assay [6] was inactive. The outcome in assay [7], in assay [8], in [9], in assay [10], in assay [11] and in assay [12] was inactive. Further, the outcome in assay [13], in assay [14], in [15], in assay [16] and in [17] was inactive.
On to `COc1cc(Cl)c(S(=O)(=O)N2CCN(Cc3ccc4c(c3)OCO4)CC2)cc1Cl`, for which the result in assay [1], in assay [2], in assay [3], in assay [5], in assay [6] and in [7] was inactive. Further, the outcome in assay [8], in assay [9], in assay [10], in assay [11], in [12] and in [13] was inactive. Also, the result in [14], in assay [16] and in [17] was inactive. The potentiation in assay [4] is 10% (active); in assay [15] it was 16.8% (active).
As to `C1CCN(c2nc(N3CCCCC3)nc(N3CCNCC3)n2)CC1`, the outcome in assay [1], in [2], in assay [3], in assay [4], in assay [5] and in [6] was inactive. In addition, the outcome in assay [7], in assay [8], in assay [9], in assay [10], in assay [11] and in assay [12] was inactive. Besides, the result in assay [13], in [14], in [16] and in assay [17] was inactive. The potentiation in [15] was 8.18% (active).
On to `Cc1ccc2oc(C(=O)N3CCC(O)(c4ccccc4)CC3)c(C)c2c1`, for which the result in [1], in assay [2], in assay [3], in [5], in [6] and in [7] was inactive. Moreover, the result in assay [8], in assay [9], in assay [10], in assay [11], in assay [12] and in [13] was inactive. Also, the result in assay [14], in assay [16] and in [17] was inactive. In addition, the potentiation in [4] was 11% (active); in assay [15], 27.2% (active).
As to `O=S(=O)(Cc1ccccc1)N1CCC(c2nc(-c3cccs3)no2)CC1`, the outcome in assay [1], in assay [2], in assay [3], in assay [5], in [6] and in assay [7] was inactive. Besides, the result in assay [8], in assay [9], in assay [10], in assay [11], in assay [12] and in assay [13] was inactive. Moreover, the outcome in [14], in [16] and in [17] was inactive. The potentiation was 13% (active) in assay [4] and 11.4% (active) in assay [15].
